# Test results taken from PubChem BioAssay (NCI).
# The panel holds about 79,000 compounds, 15% with a hit somewhere; the sample as a whole holds those more often. Values without a mark were called inactive. The source made the active and inactive calls. No stated cut-off is given here; in the data, active means growth inhibition above about 70%; inactive means the rest.
# Key:
# [1] = NCI Yeast Anticancer Drug Screen. Data for the rad52 strain (AID 147);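 further: 0% = growth of vehicle-treated control cultures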; conditions: S. cerevisiae rad52 mutant growth inhibition, stronger effect = higher value
# Procedure, shortened: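 Vehicle-treated cultures served as the reference for growth inhibition of compound-exposed yeast bearing a DNA repair mutation.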
# [2] = NCI Yeast Anticancer Drug Screen. Data for the wt1 strain (AID 149);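 further: 0% = growth of vehicle-treated wt1 cultures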; conditions: S. cerevisiae wt1 strain (SPY 50644) growth inhibition, stronger effect = higher value
# Procedure, shortened: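 wt1 strain grown with compound or vehicle; inhibition taken from the growth difference.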
# [3] = NCI Yeast Anticancer Drug Screen. Data for the rad50EPP+ strain (AID 151);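 further: 0% = growth of vehicle-treated control cultures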; conditions: S. cerevisiae rad50 mutant strain, stronger effect = higher value
# Procedure, shortened: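 In this screen, rad50EPP+ yeast were exposed to compounds. Growth inhibition was scored against vehicle-treated controls.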
# [4] = NCI Yeast Anticancer Drug Screen. Data for the mgt1 strain (AID 153); conditions: S. cerevisiae mgt1 mutant growth inhibition, stronger effect = higher value
# Procedure, shortened: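 mgt1 strain exposed; growth vs vehicle control recorded as inhibition.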
# [5] = NCI Yeast Anticancer Drug Screen. Data for the rad50 strain (AID 155);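 further: 0% = growth of vehicle-only cultures of the same strain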; conditions: S. cerevisiae rad50 strain growth inhibition, stronger effect = higher value
# Procedure, shortened: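 DNA repair mutant yeast, compound exposure, growth read-out; inhibition is taken relative to vehicle.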
# [6] = NCI Yeast Anticancer Drug Screen. Data for the rad14 strain (AID 159);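 further: 0% = growth of vehicle-treated control cultures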; conditions: S. cerevisiae rad14 strain growth inhibition, stronger effect = higher value
# Procedure, shortened: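 DNA repair-defective yeast, compound-exposed; % growth inhibition derived by comparison with vehicle-treated controls.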
# [7] = NCI Yeast Anticancer Drug Screen. Data for the sgs1 mgt1 strain (AID 161);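 further: 0% = growth of cultures given vehicle only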; conditions: S. cerevisiae sgs1 mgt1 strain, stronger effect = higher value
# Procedure, shortened: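 Read-out: growth inhibition vs vehicle controls. Cells: mutant yeast strain deficient in DNA damage repair.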
# [8] = NCI Yeast Anticancer Drug Screen. Data for the CLN2oe strain (AID 163);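 further: 0% = growth of vehicle-only control cultures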; conditions: S. cerevisiae CLN2oe strain, stronger effect = higher value
# Procedure, shortened: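 Inhibition relative to vehicle-treated yeast is reported. Cells: strain with genetic alteration in cell-cycle control, grown with compound.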
# [9] = NCI Yeast Anticancer Drug Screen. Data for the cln2 rad14 strain (AID 165);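 further: 0% = growth equal to vehicle treated cultures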; conditions: S. cerevisiae cln2 rad14 strain, stronger effect = higher value
# Procedure, shortened: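 Each compound was tested on cln2 rad14 yeast. Inhibition of growth was calculated against vehicle-exposed controls.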
# [10] = NCI Yeast Anticancer Drug Screen. Data for the bub3 strain (AID 167); conditions: S. cerevisiae bub3 mutant strain, stronger effect = higher value
# Procedure, shortened: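 In this screen, a yeast mutant lacking normal mitotic checkpoint function is challenged with compound. Relative growth versus vehicle gives the inhibition value.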
# [11] = NCI Yeast Anticancer Drug Screen. Data for the wt2 strain (AID 169);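 further: 0% = growth of vehicle-treated yeast cultures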; conditions: S. cerevisiae wt2 strain growth inhibition, stronger effect = higher value
# Procedure, shortened: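 Inhibition of yeast growth was determined after compound treatment, normalised to controls receiving only vehicle.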
# [12] = NCI Yeast Anticancer Drug Screen. Data for the mlh1 strain (AID 171);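 further: 0% = growth of vehicle-treated control cultures of the same strain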; conditions: S. cerevisiae mlh1 strain growth inhibition, stronger effect = higher value
# Procedure, shortened: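 Vehicle-normalised growth inhibition of a repair- or checkpoint-altered yeast strain following compound treatment.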
# [13] = NCI Yeast Anticancer Drug Screen. Data for the sgs1 strain (AID 173);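 further: 0% = growth of vehicle-only control cultures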; conditions: S. cerevisiae sgs1 mutant, stronger effect = higher value
# Procedure, shortened: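 Screen format: yeast with repair or checkpoint alterations, compound exposure, growth read relative to vehicle.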
# [14] = NCI Yeast Anticancer Drug Screen. Data for the mlh1 rad18 strain (AID 175); conditions: S. cerevisiae mlh1 rad18 strain growth inhibition, stronger effect = higher value
# Procedure, shortened: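 Vehicle-treated cultures served as the reference for growth inhibition in a yeast strain carrying DNA damage repair alterations exposed to each compound.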
# [15] = at 5.0 µM (retest, dose inferred, filed as 0.5)
# [16] = at 50.0 µM (retest, dose inferred, filed as 5.0)
compound,measurement,setting,value
OC(CCNCc1ccccc1)c1ccc2ccccc2c1 (stereo not given),growth inhibition,[1]; at 1.2 µM,15%
same,growth inhibition,[1]; at 3.7 µM,42%
same,growth inhibition,[1]; at 11.0 µM,69%
same,growth inhibition,[1]; at 33.0 µM,87% (active)
same,growth inhibition,[1]; at 100.0 µM,90% (active)
same,growth inhibition,[2]; at 1.2 µM,2%
same,growth inhibition,[2]; at 3.7 µM,33%
same,growth inhibition,[2]; at 11.0 µM,41%
same,growth inhibition,[2]; at 33.0 µM,60%
same,growth inhibition,[2]; at 100.0 µM,72% (active)
same,growth inhibition,[3]; at 1.2 µM,-5%
same,growth inhibition,[3]; at 3.7 µM,-12%
same,growth inhibition,[3]; at 11.0 µM,13%
same,growth inhibition,[3]; at 33.0 µM,27%
same,growth inhibition,[3]; at 100.0 µM,21%
same,growth inhibition,[4]; at 1.2 µM,14%
same,growth inhibition,[4]; at 3.7 µM,34%
same,growth inhibition,[4]; at 11.0 µM,63%
same,growth inhibition,[4]; at 33.0 µM,84% (active)
same,growth inhibition,[4]; at 100.0 µM,96% (active)
same,growth inhibition,[5]; at 1.2 µM,15%
same,growth inhibition,[5]; at 3.7 µM,44%
same,growth inhibition,[5]; [15],22%
same,growth inhibition,[5]; at 11.0 µM,72% (active)
same,growth inhibition,[5]; at 33.0 µM,92% (active)
same,growth inhibition,[5]; [16],88% (active)
same,growth inhibition,[5]; at 50.0 µM,75.5% (active)
same,growth inhibition,[5]; at 100.0 µM,94% (active)
same,growth inhibition,[6]; at 1.2 µM,32%
same,growth inhibition,[6]; at 3.7 µM,56%
same,growth inhibition,[6]; at 11.0 µM,85% (active)
same,growth inhibition,[6]; at 33.0 µM,96% (active)
same,growth inhibition,[6]; at 100.0 µM,99% (active)
same,growth inhibition,[7]; [15],9%
same,growth inhibition,[7]; [16],93% (active)
same,growth inhibition,[7]; at 50.0 µM,80.7% (active)
same,growth inhibition,[8]; at 1.2 µM,19%
same,growth inhibition,[8]; at 3.7 µM,53%
same,growth inhibition,[8]; at 11.0 µM,68%
same,growth inhibition,[8]; at 33.0 µM,80% (active)
same,growth inhibition,[8]; at 100.0 µM,93% (active)
same,growth inhibition,[9]; [15],29%
same,growth inhibition,[9]; [16],80% (active)
same,growth inhibition,[9]; at 50.0 µM,75.2% (active)
same,growth inhibition,[10]; at 1.2 µM,29%
same,growth inhibition,[10]; at 3.7 µM,45%
same,growth inhibition,[10]; [15],37%
same,growth inhibition,[10]; at 11.0 µM,68%
same,growth inhibition,[10]; at 33.0 µM,91% (active)
same,growth inhibition,[10]; [16],91% (active)
same,growth inhibition,[10]; at 50.0 µM,72% (active)
same,growth inhibition,[10]; at 100.0 µM,96% (active)
same,growth inhibition,[11]; at 1.2 µM,24%
same,growth inhibition,[11]; at 3.7 µM,65%
same,growth inhibition,[11]; at 11.0 µM,83% (active)
same,growth inhibition,[11]; at 33.0 µM,95% (active)
same,growth inhibition,[11]; at 100.0 µM,96% (active)
same,growth inhibition,[12]; at 1.2 µM,-4%
same,growth inhibition,[12]; at 3.7 µM,31%
same,growth inhibition,[12]; at 11.0 µM,45%
same,growth inhibition,[12]; at 33.0 µM,80% (active)
same,growth inhibition,[12]; at 100.0 µM,95% (active)
same,growth inhibition,[13]; at 1.2 µM,18%
same,growth inhibition,[13]; at 3.7 µM,20%
same,growth inhibition,[13]; at 11.0 µM,70% (active)
same,growth inhibition,[13]; at 33.0 µM,92% (active)
same,growth inhibition,[13]; at 100.0 µM,95% (active)
same,growth inhibition,[14]; [15],51%
same,growth inhibition,[14]; [16],96% (active)
same,growth inhibition,[14]; at 50.0 µM,65.7%
